Out of some 5,500 compounds screened, about 2,000 (36%) were called active. About 18% were inconclusive and are not listed. Cut-off read from the data, not from the text of the source: active = normalized growth mostly below about 0.91 (no sharp cut-off); inconclusive = no clear call, values can overlap the other calls; inactive = mostly above about 0.92. The list shows a part of the results.
Assay: chemical genetic growth profiling, strain panel (AID 1159580);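 note: tested at 20 µM; growth read once vehicle control cultures reached saturation at 30 °C; 1 = growth at the plate median or of vehicle wells; lower values mean less growth of the strain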
Conditions: growth OD

Measured: normalized growth

OCC(O)CN1CCN(c2ccccc2)CC1 (configuration not stated)
inactive: S. cerevisiae deletion strains, locus YJR075W, strain HOC1, stronger effect = lower value 0.987 | S. cerevisiae deletion strains, locus YKL009W, strain mrt4, stronger effect = lower value 1.01 | S. cerevisiae deletion strains, locus YKL068W, stronger effect = lower value 0.994 | S. cerevisiae deletion strains, locus YKL085W, strain MDH1 (second series), stronger effect = lower value 0.99 | S. cerevisiae deletion strains, locus YKL085W, strain MDH1, stronger effect = lower value 0.99 | S. cerevisiae deletion strains, locus YKL160W, strain elf1, stronger effect = lower value 0.958 | S. cerevisiae deletion strains, locus YKL190W, strain CNB1, stronger effect = lower value 1.01 | S. cerevisiae deletion strains, locus YKR001C, strain vps1, stronger effect = lower value 1 | S. cerevisiae deletion strains, locus YKR026C, strain gcn3, stronger effect = lower value 0.977 | S. cerevisiae deletion strains, locus YKR091W, strain srl3, stronger effect = lower value 0.982 | S. cerevisiae deletion strains, locus YLL001W, strain dnm1, stronger effect = lower value 0.988 | S. cerevisiae deletion strains, locus YLL026W, stronger effect = lower value 0.988 | S. cerevisiae deletion strains, locus YLL041C, strain sdh2, stronger effect = lower value 0.975 | S. cerevisiae deletion strains, locus YLR027C, strain aat2, stronger effect = lower value 0.992 | S. cerevisiae deletion strains, locus YLR039C, strain RIC1, stronger effect = lower value 1.04 | S. cerevisiae deletion strains, locus YLR058C, strain SHM2, stronger effect = lower value 0.994 | S. cerevisiae deletion strains, locus YLR102C, strain apc9, stronger effect = lower value 1 | S. cerevisiae deletion strains, locus YLR113W, strain HOG1, stronger effect = lower value 0.999 | S. cerevisiae deletion strains, locus YLR221C, strain rsa3, stronger effect = lower value 0.973 | S. cerevisiae deletion strains, locus YLR258W, strain gsy2, stronger effect = lower value 0.992 | S. cerevisiae deletion strains, locus YLR262C, strain YPT6 (second series), stronger effect = lower value 0.959 | S. cerevisiae deletion strains, locus YLR262C, strain YPT6, stronger effect = lower value 1.05 | S. cerevisiae deletion strains, locus YLR268W, strain sec22, stronger effect = lower value 0.953 | S. cerevisiae deletion strains, locus YLR320W, strain mms22, stronger effect = lower value 1 | S. cerevisiae deletion strains, locus YLR330W, strain CHS5, stronger effect = lower value 1.02 | S. cerevisiae deletion strains, locus YLR342W, strain FKS1 (second series), stronger effect = lower value 1.02 | S. cerevisiae deletion strains, locus YLR342W, strain FKS1, stronger effect = lower value 0.993 | S. cerevisiae deletion strains, locus YLR357W, strain rsc2, stronger effect = lower value 0.987 | S. cerevisiae deletion strains, locus YLR370C, strain arc18, stronger effect = lower value 0.978 | S. cerevisiae deletion strains, locus YLR371W, strain rom2, stronger effect = lower value 1 | S. cerevisiae deletion strains, locus YLR384C, strain iki3, stronger effect = lower value 0.987 | S. cerevisiae deletion strains, locus YLR418C, strain cdc73, stronger effect = lower value 0.971 | S. cerevisiae deletion strains, locus YML016C, strain PPZ1, stronger effect = lower value 0.992 | S. cerevisiae deletion strains, locus YML032C, strain rad52, stronger effect = lower value 0.988 | S. cerevisiae deletion strains, locus YML120C, strain ndi1, stronger effect = lower value 0.982 | S. cerevisiae deletion strains, locus YML124C, strain tub3, stronger effect = lower value 0.989 | S. cerevisiae deletion strains, locus YMR058W, strain fet3, stronger effect = lower value 0.969 | S. cerevisiae deletion strains, locus YMR078C, strain ctf18, stronger effect = lower value 0.978 | S. cerevisiae deletion strains, locus YMR125W, strain sto1, stronger effect = lower value 0.995 | S. cerevisiae deletion strains, locus YMR129W, stronger effect = lower value 0.981 | S. cerevisiae deletion strains, locus YMR205C, strain PFK2, stronger effect = lower value 1.01 | S. cerevisiae deletion strains, locus YMR223W, strain ubp8, stronger effect = lower value 1.01 | S. cerevisiae deletion strains, locus YMR231W, strain pep5, stronger effect = lower value 0.989 | S. cerevisiae deletion strains, locus YMR263W, strain SAP30, stronger effect = lower value 0.989 | S. cerevisiae deletion strains, locus YMR307W, strain GAS1, stronger effect = lower value 1.03 | S. cerevisiae deletion strains, locus YNL067W, strain RPL9B, stronger effect = lower value 0.988 | S. cerevisiae deletion strains, locus YNL071W, strain lat1, stronger effect = lower value 0.985 | S. cerevisiae deletion strains, locus YNL128W, strain TEP1, stronger effect = lower value 1 | S. cerevisiae deletion strains, locus YNL153C, strain GIM3, stronger effect = lower value 0.988 | S. cerevisiae deletion strains, locus YNL183C, strain NPR1, stronger effect = lower value 0.908 | S. cerevisiae deletion strains, locus YNL209W, strain ssb2, stronger effect = lower value 0.983 | S. cerevisiae deletion strains, locus YNL233W, strain BNI4, stronger effect = lower value 1.01 | S. cerevisiae deletion strains, locus YNL248C, strain rpa49, stronger effect = lower value 0.925 | S. cerevisiae deletion strains, locus YNL250W, strain rad50, stronger effect = lower value 0.988 | S. cerevisiae deletion strains, locus YNL271C, strain bni1, stronger effect = lower value 0.985 | S. cerevisiae deletion strains, locus YNL298W, strain CLA4, stronger effect = lower value 0.985 | S. cerevisiae deletion strains, locus YNL307C, strain MCK1, stronger effect = lower value 0.997 | S. cerevisiae deletion strains, locus YNL322C, strain KRE1 (second series), stronger effect = lower value 0.97 | S. cerevisiae deletion strains, locus YNL322C, strain KRE1, stronger effect = lower value 1 | S. cerevisiae deletion strains, locus YNR049C, strain mso1, stronger effect = lower value 0.974 | S. cerevisiae deletion strains, locus YNR052C, strain pop2, stronger effect = lower value 1 | S. cerevisiae deletion strains, locus YOL006C, strain TOP1, stronger effect = lower value 0.981 | S. cerevisiae deletion strains, locus YOL012C, strain htz1 0.702 | S. cerevisiae deletion strains, locus YOL147C, strain pex11, stronger effect = lower value 0.991 | S. cerevisiae deletion strains, locus YOR001W, strain rrp6, stronger effect = lower value 0.943 | S. cerevisiae deletion strains, locus YOR061W, strain CKA2, stronger effect = lower value 0.999 | S. cerevisiae deletion strains, locus YOR069W, strain VPS5, stronger effect = lower value 0.986 | S. cerevisiae deletion strains, locus YOR070C, strain gyp1, stronger effect = lower value 0.992 | S. cerevisiae deletion strains, locus YOR080W, strain dia2, stronger effect = lower value 0.988 | S. cerevisiae deletion strains, locus YOR083W, strain WHI5, stronger effect = lower value 0.934 | S. cerevisiae deletion strains, locus YOR106W, strain vam3, stronger effect = lower value 0.943 | S. cerevisiae deletion strains, locus YOR136W, strain idh2, stronger effect = lower value 0.994 | S. cerevisiae deletion strains, locus YOR144C, strain elg1, stronger effect = lower value 0.993 | S. cerevisiae deletion strains, locus YOR184W, strain ser1, stronger effect = lower value 1 | S. cerevisiae deletion strains, locus YOR231W, strain MKK1, stronger effect = lower value 0.979 | S. cerevisiae deletion strains, locus YOR265W, strain rbl2, stronger effect = lower value 0.985 | S. cerevisiae deletion strains, locus YOR270C, strain vph1, stronger effect = lower value 0.981 | S. cerevisiae deletion strains, locus YOR290C, strain snf2, stronger effect = lower value 0.962 | S. cerevisiae deletion strains, locus YOR316C, strain cot1, stronger effect = lower value 0.985 | S. cerevisiae deletion strains, locus YPL051W, strain arl3, stronger effect = lower value 0.974 | S. cerevisiae deletion strains, locus YPL055C, strain LGE1, stronger effect = lower value 1 | S. cerevisiae deletion strains, locus YPL078C, strain atp4, stronger effect = lower value 0.932 | S. cerevisiae deletion strains, locus YPL106C, strain sse1, stronger effect = lower value 0.961 | S. cerevisiae deletion strains, locus YPL240C, strain hsp82, stronger effect = lower value 0.972 | S. cerevisiae deletion strains, locus YPL241C, strain CIN2, stronger effect = lower value 0.997 | S. cerevisiae deletion strains, locus YPL256C, strain CLN2, stronger effect = lower value 0.964 | S. cerevisiae deletion strains, locus YPR119W, strain clb2, stronger effect = lower value 0.992 | S. cerevisiae deletion strains, locus YPR141C, strain kar3, stronger effect = lower value 0.987 | S. cerevisiae deletion strains, locus YPR163C, strain tif3, stronger effect = lower value 0.988 | S. cerevisiae deletion strains, locus YPR167C, strain met16, stronger effect = lower value 0.989 | S. cerevisiae deletion strains, strain wtn01, stronger effect = lower value 0.95 | S. cerevisiae strains, strain wild type, stronger effect = lower value 1
